This is a sample that favours compounds with a hit; in the whole collection about 1.1% have one here.
HEK293 viab – counter-screen for SNCA expression inhibitors: cell viability; AID 1671193; 150,000 compounds, 0.12% hits; Potency, µM (top dose mostly 57.1 µM), for inactives: at the top dose activity change, negative = cytotoxicity, most hits filed as cytotoxic; HEK-293-SNCA-luc viability, GF-AFC fluorescence, 24 h;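 note: potency is the fitted concentration of half-maximal effect; 0% = DMSO-treated cells and -100% = medium-only wells without cells; nearly all actives have a fitted effect of over 30% in size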
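HEK-293-SNCA-luc cells (1500/well) plated 24 h, then exposed 24 h to a dilution series; GF-AFC added 30 min at 37C, fluorescence 405/540 nm; normalised to medium-only and DMSO wells, Hill fit.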
IP6K1 inhibitor – blocks human inositol hexakisphosphate kinase 1; 140,000 compounds, 0.81% hits; Q92551; IP6K1 kinase, ADP-Glo luminescence, 2 h; stronger effect = lower value; activity change, % (series mostly up to about 58 µM); in the data active = activity change below about -25%
Target sequence (Q92551 whole entry, looked up): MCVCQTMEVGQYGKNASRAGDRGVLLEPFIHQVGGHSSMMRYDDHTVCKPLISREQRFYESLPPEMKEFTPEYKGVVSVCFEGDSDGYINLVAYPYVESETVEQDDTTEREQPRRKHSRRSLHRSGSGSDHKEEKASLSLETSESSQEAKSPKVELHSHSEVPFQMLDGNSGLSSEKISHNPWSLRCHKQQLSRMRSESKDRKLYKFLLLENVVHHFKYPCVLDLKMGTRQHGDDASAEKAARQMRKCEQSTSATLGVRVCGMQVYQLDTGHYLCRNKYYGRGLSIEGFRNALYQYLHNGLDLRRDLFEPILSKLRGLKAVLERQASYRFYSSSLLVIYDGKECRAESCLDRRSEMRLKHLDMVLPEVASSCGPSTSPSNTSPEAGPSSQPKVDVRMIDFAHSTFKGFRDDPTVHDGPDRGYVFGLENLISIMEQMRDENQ
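ADP-Glo luminescence measures ADP made by human IP6K1 during a 2 h RT reaction with ATP/IP6 (mix at 1.3 mM/130 uM); top library doses 57.5 and 19.1 uM final.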
GPT2 inh – inhibitors of human GPT2 alanine aminotransferase; Potency, µM (titrated, usually from 57.7 µM), for the others: top-dose activity change, negative = inhibition, hits mostly inhibitors; Q8TD30; Recombinant GPT2, coupled pyruvate oxidase/HRP Amplex Red fluorescence; AID 1671188; 100,000 compounds, 0.25% hits; note: potency is the fitted concentration of half-maximal effect; nearly all actives have a fitted effect of over 60% in size
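Fluorescence of coupled pyruvate oxidase/HRP/Amplex Red system (50uM Amplex, 30 min, dark) reports pyruvate formed by GPT2. Enzyme reaction: 10ng/uL GPT2, 2mM L-alanine, 250uM a-KG, 30 min room temperature, pH 7.5; 50uM AOA control.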
SNCA expr inhib – reduces expression of the alpha-synuclein gene | HEK-293 SNCA-luciferase knock-in, luminescence, 24 h | AID 1671194 | Potency, µM (series often up to 57.2 µM), inactives show top-dose activity change, negative = inhibition, hits mostly inhibitors | 140,000 compounds, 0.17% hits;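 note: potency is the fitted concentration of half-maximal effect; plate controls were DMSO cells for no effect and cell-free wells for full effect; nearly all actives have a fitted effect of over 45% in size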
An asterisk follows results filed as active; ! = not active in a repeat; [ ] = dose if it differs, or a comment. Unless noted, calls come from the whole dose curve; as a rule, active = well fitted curve in the direction sought with a large enough effect; inconclusive = small, poorly fitted or top-dose-only effect, or another doubt; inactive = no such curve, though single readings can be large; an effect the other way counts as inactive or inconclusive. Unless noted, % is set by controls: 0 for no effect and ±100 for the full control effect.

How did COc1ccccc1C(=O)NC[C@@H]1C=C(C)[C@H](Cc2nc3ccccc3[nH]2)C[C@H]1C(C)C do in these assays?
HEK293 viab: inconclusive; IP6K1 inhibitor: 15.0; GPT2 inh: -8.8%[88.5 µM]; SNCA expr inhib: inconclusive

Results for O=c1c(-c2ccc(O)cc2)coc2cc(O)cc(O)c12 ?
HEK293 viab: -13.6%; IP6K1 inhibitor: -18.3; GPT2 inh: -15.8%; SNCA expr inhib: 2.82µM*!

Results for COc1ccc(/C=C/C(=O)Nc2ccccc2C(=O)O)cc1OC ?
HEK293 viab: 2.5%; IP6K1 inhibitor: 7.5; GPT2 inh: -20.8%; SNCA expr inhib: 1.58µM*

How did O=C(Cn1c(=O)n(-c2ccc(Cl)cc2)c(=O)c2c3c(sc21)CCC3)c1ccc(F)cc1 do in these assays?
HEK293 viab: 4.0%; IP6K1 inhibitor: 1.5; SNCA expr inhib: 20µM*

Results for CC1=C(CO)C(=O)O[C@@H]([C@@H](C)[C@H]2CC[C@H]3[C@@H]4C[C@H]5O[C@]56[C@@H](O)C=CC(=O)[C@]6(C)[C@H]4CC[C@]23C)C1 ?
HEK293 viab: 10.3µM*; IP6K1 inhibitor: -7.5; GPT2 inh: 1.6%[27.3 µM]

What do the screens show for `CCCCN1CCN(C(=O)c2csc(N3CCN(c4cccc(Cl)c4)CC3)n2)CC1`?
HEK293 viab: inconclusive; IP6K1 inhibitor: -10.7; GPT2 inh: 1.0%; SNCA expr inhib: inconclusive

How did Cc1ccc(C)c(-n2nc(-c3c(C)nc4scc(CC(=O)NCc5ccco5)n4c3=O)cc2C)c1 do in these assays?
HEK293 viab: 8.91µM*; IP6K1 inhibitor: -4.0; GPT2 inh: inactive; SNCA expr inhib: inconclusive

Results for O=C(O)c1c2c(nc3ccc(S(=O)(=O)N4CCC(C(=O)NCc5ccc(Cl)cc5)CC4)cc13)CCCC2 ?
HEK293 viab: 4.1%; IP6K1 inhibitor: -9.5; SNCA expr inhib: 10.0%

Results for Cc1ccc(-c2cn3c(n2)sc2cc(C(=O)NCCCN4CCCCCC4)ccc23)cc1 ?
HEK293 viab: inconclusive; IP6K1 inhibitor: -0.4; SNCA expr inhib: inconclusive

Results for OC[C@H]1O[C@@H](O[C@H]2[C@H](O)[C@@H](CO)O[C@@H](OCc3ccccc3)[C@@H]2O[C@@H]2OC[C@](O)(CO)[C@H]2O)[C@H](O)[C@@H](O)[C@@H]1O ?
HEK293 viab: 4.9%[23.9 µM]; IP6K1 inhibitor: 7.4; GPT2 inh: inactive

How did COc1ccc(CNC(=O)[C@H]2CCC[C@H]2NC(=O)c2cnc(C)cn2)c(OC)c1 do in these assays?
HEK293 viab: 4.4%; IP6K1 inhibitor: 13.8; GPT2 inh: inactive; SNCA expr inhib: -2.5%

Results for CC1OC2OC3C(OCC(O)C3O)OC(=O)C34CCC(C)(C)CC3C3=CCC5C6(C)CC(O)C(OC7OC(CO)C(O)C(O)C7OC7OCC(OC(=O)CC(C)(O)CC(=O)OC1C(OC1OCC(O)C(O)C1O)C2O)C(O)C7O)C(C)(CO)C6CCC5(C)C3(C)CC4O (stereo unspecified) ?
HEK293 viab: 5.19µM*; IP6K1 inhibitor: 10.5; GPT2 inh: -6.5%[27.3 µM]

Results for COc1cc(C)c(Sc2cnc(NC(=O)c3ccc(CNC(C)C(C)C)cc3)s2)cc1C(=O)N1CCN(C(C)=O)CC1 (stereo unspecified) ?
HEK293 viab: 27.1µM*!; IP6K1 inhibitor: -13.3; GPT2 inh: 0.4%; SNCA expr inhib: inconclusive

How did CCn1c(=O)c2c(cc(C)n2C)n(CC(=O)Nc2ccccc2C)c1=O do in these assays?
HEK293 viab: -14.1%; IP6K1 inhibitor: 12.6; GPT2 inh: inactive; SNCA expr inhib: -14.4%

Results for O=C(NCc1nnc2cc(-c3nc(C4CC4)no3)ccn12)C1(c2ccccc2)CC1 ?
HEK293 viab: -7.0%; IP6K1 inhibitor: 14.4; GPT2 inh: inactive; SNCA expr inhib: 13.9%

Results for COCCCNC(=O)c1c(-c2ccccc2)c(-c2ccccc2)nn(C)c1=O ?
HEK293 viab: -3.2%; IP6K1 inhibitor: 0.8; SNCA expr inhib: -9.6%

Results for Cc1cc(N2CCCCC2)nc2ccc(NC(=O)c3cccc(F)c3)cc12 ?
HEK293 viab: inconclusive; IP6K1 inhibitor: 35.0; SNCA expr inhib: 65.4%

Results for CC[C@H]1CN2CCc3cc(OC)c(OC)cc3[C@H]2C[C@@H]1C[C@@H]1NCCc2cc(OC)c(OC)cc21 ?
HEK293 viab: inconclusive; GPT2 inh: 4.4%; SNCA expr inhib: 0.607µM*

Results for COc1cc2nc(N3CCC(N4CCCCC4)CC3)nc(NC3CCCCCC3)c2cc1OC ?
HEK293 viab: 23.8µM*; IP6K1 inhibitor: 14.0; GPT2 inh: 0.4%
